This is an account of results in PubChem BioAssay (NCATS).

A short description of assay [1]: Validation screen for small molecules that induce genotoxicity in human embryonic kidney (HEK293T) cells expressing luciferase-tagged ELG1 (AID 493106). Further: 0% is about no effect. The procedure, abridged: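 HEK293T cells expressing luciferase-tagged ELG1 were exposed to compound or DMSO vehicle for 16 hr at 37 °C, 5% CO2. Genotoxic stress raises ELG1 levels, so increased luciferase signal after ONE-Glo addition and 30 min at room temperature marks hits.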

The target of assay [2] is ATPase family AAA domain-containing protein 5 (Homo sapiens) (UniProt Q96QE3). Nature of the assay: Validation screen for small molecules that inhibit ELG1-dependent DNA repair in human embryonic kidney (HEK293T) cells expressing luciferase-tagged ELG1 (AID 493107). Further: nearly all actives have a fitted effect of over 70% in size. Further: potency means the concentration at half of the fitted maximal effect. The essentials:
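HEK293T cells expressing luciferase-tagged ELG1 were co-treated with 5-fluorouridine and compound or DMSO for 16 hr at 37 °C, 5% CO2. Luciferase activity was then read with ONE-Glo after 30 min at room temperature; suppressed signal indicates blocked ELG1 function.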

The nature of assay [3]: Nrf2 qHTS screen for inhibitors: Validation (AID 493153; active means well fitted inhibition curve with a large enough effect in the main read-out, with a control signal flat, not every such curve was filed as active). As to conditions: Potency: luciferase luminescence; viability change: measured here: cytotoxicity max response. The essentials: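 A549 cells carrying an ARE-driven firefly luciferase reporter, in 5% FBS OPTI-MEM, were treated with compounds in concentration-response for 18-24 h at 37°C. Viability was read by CellTiter-Fluor fluorescence, then Nrf2 activity by luciferase luminescence.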
On the technique in general: qHTS replaces the single test concentration by a dilution series.

Assay [4] concerns the target Peptidyl-prolyl cis-trans isomerase NIMA-interacting 1 (Homo sapiens) (UniProt Q13526). The assay can be described thus: qHTS Validation Assay to Find Inhibitors of Pin1 (AID 504536; active means well fitted inhibition curve with a large enough effect in the polarisation, with a control signal flat, not every such curve was filed as active; the % refers to the polarisation;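 further: 0% = full Pin1 enzyme wells and -100% = no-enzyme wells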). The essentials: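 Fluorescence polarization competition: compounds (titration) displace HiFluor-488-labeled Pin1-1b peptide from Pin1 (0.3 uM final) in pH 7.5 HEPES buffer with DTT, 10 min at room temperature; %Activity normalized to no-enzyme wells, curves fitted.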

Assay [5] has as its target Phosphoglycerate kinase, glycosomal (Trypanosoma brucei brucei) (UniProt P07378). The assay can be described thus: qHTS Validation Assay to Find Inhibitors of Phosphoglycerate Kinase (AID 504547).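 Further: control wells lack PGK and mark full inhibition.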 The procedure, abridged:
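Inhibition of the enzyme is judged by a Kinase-Glo Plus luminescent signal following a one-hour incubation at room temperature. Because 1,3-BPG is unstable, it is made in situ by GAPDH at 100nM final; no-PGK wells define the baseline.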

Assay [6] addresses phosphoglycerate mutase (Leishmania major) (UniProt Q4Q090). The assay can be described thus: qHTS Validation Assay to Find Inhibitors of Phosphoglycerate Mutase (AID 504548). Further: series mostly up to about 58 µM; on the % scale 0 is the no-effect control and ±100 the full control effect. The procedure, abridged:
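Lm PGAM at 1.25 nM final with substrate in 100 mM TEA pH 7.6, 5 mM MgCl2, 0.01% Tween-20; 45 min at room temperature. Kinase-GloPlus added, 10 min, end-point luminescence read.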

The target of assay [7] is Ubiquitin carboxyl-terminal hydrolase 1 (Homo sapiens) (UniProt O94782). The assay can be described thus: Inhibitors of USP1/UAF1: Pilot qHTS (AID 504865).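 Further: rhodamine fluorescence freed from ubiquitin-rhodamine substrate followed over time; top concentration of the series differs between compounds; on the % scale 0 is the no-effect control and ±100 the full control effect; nearly all actives have a fitted effect of over 35% in size.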 The essentials: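 USP1/UAF1 complex at 1 nM preincubated 15 min at room temperature with compound, then Ub-Rho substrate added at 150 nM final. Fluorescence (480/540 nm) read kinetically in 50 mM HEPES pH 7.8, 0.5 mM EDTA, 1 mM TCEP, 0.1 mg/ml BSA, 0.01% Tween-20.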

A short description of assay [8]: qHTS for Inhibitors of ATXN expression: Validation of Cytotoxic Assay (AID 588349). Further: on the % scale 0 is the no-effect control and ±100 the full control effect. The procedure, abridged:
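HEK293 cells were dosed with titrated compounds for 72 hr at 37 degrees C. Viability was read by CellTiter Glo luminescence, with intracellular ATP as the marker of cell survival.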

Assay [9] addresses ATP-dependent 6-phosphofructokinase (Trypanosoma brucei brucei) (UniProt O15648). The assay can be described thus: qHTS Assay to Find Inhibitors of T. brucei phosphofructokinase: hit validation (AID 492961).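 Further: luminescence reports ADP formed as PFK phosphorylates fructose-6-phosphate with ATP; series mostly up to about 51 µM; on the % scale 0 is the no-effect control and ±100 the full control effect.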 The procedure, abridged: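 ADP-Glo luminescence read-out of ADP formed by 1.25 nM PFK from 0.1 mM ATP and 0.5 mM F6P (TEA pH 8.0, 45 min, RT). Compounds titrated; activity normalized to no-enzyme and full-enzyme controls.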

Assay [10] has as its target Thyrotropin-releasing hormone receptor (Homo sapiens) (UniProt P34981). Nature of the assay: qHTS for Small Molecule Agonists and Allosteric Enhancers of Human TRH Receptor: Validation Screen for Agonists (AID 493127;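 active means calcium activation more than 3 SD above the typical response in the agonist read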;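 further: intracellular calcium rise by fluo-8 fluorescence before TRH EC20 addition; 0% is about no effect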). As to conditions: TRH receptor agonist cell assay; at 2 µM; stronger effect = higher value. The procedure, abridged:
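TRHR-expressing cells were plated overnight in serum-containing medium, then loaded with fluo-8 calcium dye at room temperature for 30 min–1.5 h. After a 10 s baseline, compound was pin-transferred and calcium fluorescence (ex 480/em 530) read kinetically for agonist response.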

The target of assay [11] is Galactokinase (Homo sapiens) (UniProt P51570). The assay can be described thus: qHTS Validation Assay for Inhibitors of Human Galactokinase (GALK) (AID 493189). Further: 0% is about no effect. The essentials:
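GALK (5 nM) with 35 uM ATP and 100 uM galactose in HEPES pH 8.0 with MgCl2, NaCl, DTT and BSA. Reaction ran 1 h at room temperature. Residual ATP read by Kinase-Glo Plus luminescence.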

Assay [12] is described as follows: Validation screen for small molecules that induce DNA re-replication in SW480 colon adenocarcinoma cells (AID 504364). Further: 0% is about no effect. The essentials: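 SW480 cells seeded at 250 per well were exposed to compound or DMSO for 48 hr at 37 C, 5% CO2, then stained with Hoechst for 40 min. DNA content per nucleus was imaged (405 nm ex, 500-530 nm em).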
Assay [13] deals with DNA dC->dU-editing enzyme APOBEC-3G (Homo sapiens) (UniProt Q9HC16). The assay can be described thus: qHTS for inhibitors of Vif-A3G interactions: Validation (AID 588379). Further: 0% is about no effect. The essentials:
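HeLa cells stably expressing Vif and A3G-eYFP, 700 cells/well, incubated overnight at 37 deg C, then exposed to compound overnight at 37 deg C. Inhibition of Vif-mediated degradation read as increased yellow fluorescence (Ex 488/Em 500-530) by laser-scanning cytometry.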

Assay [14] has as its target Bile acid receptor (Homo sapiens) (UniProt Q96RI1). Nature of the assay: qHTS assay for small molecule antagonists of farnesoid X receptor signaling (AID 588526; calls by dose curve; further: on the % scale 0 is the no-effect control and ±100 the full control effect). The procedure, abridged:
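Beta-lactamase reporter antagonist mode: HEK293T FXR-UAS-bla cells, titrated compound, CDCA stimulation, 16 h 37 C, CCF4 dye 2 h RT. Data normalized to CDCA 50 uM and DMSO; Hill-fit IC50.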

In assay [15] the target is Glucocorticoid receptor (Homo sapiens) (UniProt P04150). Nature of the assay: qHTS assay for small molecule agonists of glucocorticoid receptor signaling (AID 588532; active means well fitted curve in the direction sought with a large enough effect in the signal ratio, with a control signal flat; the % refers to the signal ratio;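 further: 100% = dexamethasone at 0.1 µM and 0% = DMSO only wells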). As to conditions: HeLa MMTV-bla, beta-lactamase ratio, agonist, 18 h; stronger effect = higher value; percent of dexamethasone control, DMSO zero. The essentials: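 Agonist-mode qHTS: GRE-driven beta-lactamase in HeLa cells exposed 18 h to titrated compounds (up to 92 uM), then CCF4 ratio read after 2 h at RT; Hill-fitted EC50, efficacy relative to 0.1 uM dexamethasone.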
Sequence of Glucocorticoid receptor (Homo sapiens) (P04150 whole entry, looked up): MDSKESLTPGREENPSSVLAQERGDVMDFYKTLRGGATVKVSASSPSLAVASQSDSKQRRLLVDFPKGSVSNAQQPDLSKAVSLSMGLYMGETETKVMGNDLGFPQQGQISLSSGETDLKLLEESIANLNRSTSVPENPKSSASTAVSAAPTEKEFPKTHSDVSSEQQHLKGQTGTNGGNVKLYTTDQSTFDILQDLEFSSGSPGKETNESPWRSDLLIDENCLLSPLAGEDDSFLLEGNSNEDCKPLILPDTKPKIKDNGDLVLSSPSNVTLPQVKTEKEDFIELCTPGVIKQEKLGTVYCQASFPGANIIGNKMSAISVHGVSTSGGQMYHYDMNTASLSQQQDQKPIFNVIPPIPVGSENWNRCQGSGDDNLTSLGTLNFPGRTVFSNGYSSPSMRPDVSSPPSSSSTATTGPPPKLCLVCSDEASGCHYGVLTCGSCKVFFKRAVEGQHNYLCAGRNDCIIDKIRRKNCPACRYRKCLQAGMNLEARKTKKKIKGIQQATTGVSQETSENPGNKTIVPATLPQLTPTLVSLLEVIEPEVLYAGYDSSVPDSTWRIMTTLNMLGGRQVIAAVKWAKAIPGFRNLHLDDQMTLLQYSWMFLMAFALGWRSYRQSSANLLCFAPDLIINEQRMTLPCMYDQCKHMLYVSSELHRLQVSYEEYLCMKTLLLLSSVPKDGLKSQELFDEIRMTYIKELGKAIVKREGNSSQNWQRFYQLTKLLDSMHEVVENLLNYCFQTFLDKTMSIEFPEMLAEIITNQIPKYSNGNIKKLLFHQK

The target is the same in assay [16]. Nature of the assay: qHTS assay for small molecule antagonists of glucocorticoid receptor signaling (AID 588533; active means well fitted inhibition curve with a large enough effect in the signal ratio, with a control signal flat, not every such curve was filed as active; the % refers to the signal ratio). The essentials:
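Antagonist-mode qHTS: compound titrations added to GRE-bla HeLa cells, then dexamethasone 2 nM final; 18 h, 37 C. CCF4 FRET fluorescence normalized to dexamethasone and DMSO; IC50 from Hill fit.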

Assay [17] addresses Androgen receptor (Homo sapiens) (UniProt P10275). The assay can be described thus: qHTS assay for small molecule agonists of androgen receptor signaling (AID 588515; active means well fitted curve in the direction sought with a large enough effect in the signal ratio, with a control signal flat; the % refers to the signal ratio; further: on the % scale 0 is the no-effect control and ±100 the full control effect). The settings on record: AR-UAS-bla HEK293, beta-lactamase ratio, agonist 16 h; stronger effect = higher value. The essentials:
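EC50 and efficacy came from Hill fits of titrations (up to 92 uM) normalized to 30 nM R1881 as 100% and DMSO as 0%. Compound exposure was 16 h at 37 C on AR-UAS-bla HEK293 cells, with a 405/460/530 nm CCF4 fluorescence read.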

The target is the same in assay [18]. Nature of the assay: qHTS assay for small molecule antagonists of androgen receptor signaling (AID 588516; active means well fitted curve in the direction sought with a large enough effect in the signal ratio, with a control signal flat, not every such curve was filed as active; the % refers to the signal ratio; further: on the % scale 0 is the no-effect control and ±100 the full control effect). The essentials: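 AR-UAS-bla GripTite HEK 293 cells (2000/well) treated with compound titrations plus 10 nM R1881 for 16 h at 37C. Beta-lactamase read by CCF4 FRET (460/530 nm); IC50 from Hill fits, normalized to R1881 and DMSO control wells.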
The target of assay [19] is Estrogen receptor (Homo sapiens) (UniProt P03372). Nature of the assay: qHTS assay for small molecule antagonists of estrogen receptor alpha signaling (AID 588513; active means well fitted curve in the direction sought with a large enough effect in the signal ratio, with a control signal flat, not every such curve was filed as active; the % refers to the signal ratio; further: on the % scale 0 is the no-effect control and ±100 the full control effect). The essentials: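 ER-alpha-UAS-bla GripTite HEK 293 cells in 2% charcoal/dextran-treated FBS medium; compounds titrated (1:2, duplicate), then stimulated with 0.5 nM 17-beta-estradiol for 18 h at 37C. CCF4 beta-lactamase fluorescence; Hill-fit IC50 and efficacy.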

Structures are written as SMILES. Several values for one entry are separate records, joined by “and”; a condition that tells them apart may be missing. Equal values may be shown once. Results filed as inconclusive are left out. Activity calls are given as the source filed them. Unless noted, the call rests on the fitted dose curve; in most records, active means well fitted curve in the direction sought with a large enough effect; inconclusive means small, poorly fitted or top-dose-only effect, or another doubt; inactive means no such curve, though single readings can be large; an effect the other way counts as inactive or inconclusive.

Sequence of Phosphoglycerate kinase, glycosomal (Trypanosoma brucei brucei) (P07378 whole entry, looked up): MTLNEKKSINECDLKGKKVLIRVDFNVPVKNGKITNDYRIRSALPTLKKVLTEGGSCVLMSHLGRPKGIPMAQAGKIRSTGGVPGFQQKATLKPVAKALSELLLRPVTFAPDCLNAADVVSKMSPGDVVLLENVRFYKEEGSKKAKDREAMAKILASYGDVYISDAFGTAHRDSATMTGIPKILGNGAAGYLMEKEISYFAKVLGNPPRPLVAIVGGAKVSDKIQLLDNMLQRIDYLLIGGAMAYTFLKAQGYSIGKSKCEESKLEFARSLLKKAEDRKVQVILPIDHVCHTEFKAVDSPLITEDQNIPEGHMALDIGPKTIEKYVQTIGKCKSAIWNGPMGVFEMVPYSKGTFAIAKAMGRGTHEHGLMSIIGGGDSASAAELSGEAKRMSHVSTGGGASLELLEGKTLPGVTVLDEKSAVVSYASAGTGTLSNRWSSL
Sequence of Thyrotropin-releasing hormone receptor (Homo sapiens) (P34981 whole entry, looked up): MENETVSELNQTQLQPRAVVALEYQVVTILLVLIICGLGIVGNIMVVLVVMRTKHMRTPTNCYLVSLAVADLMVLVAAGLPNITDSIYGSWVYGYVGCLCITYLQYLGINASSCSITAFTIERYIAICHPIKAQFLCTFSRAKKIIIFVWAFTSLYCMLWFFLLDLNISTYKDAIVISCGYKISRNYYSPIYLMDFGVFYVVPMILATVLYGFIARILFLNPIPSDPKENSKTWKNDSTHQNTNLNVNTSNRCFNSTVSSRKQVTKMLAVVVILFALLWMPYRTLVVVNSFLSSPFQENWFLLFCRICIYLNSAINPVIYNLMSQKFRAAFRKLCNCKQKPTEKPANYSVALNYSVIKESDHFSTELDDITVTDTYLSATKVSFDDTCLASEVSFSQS
Sequence of Androgen receptor (Homo sapiens) (P10275 whole entry, looked up): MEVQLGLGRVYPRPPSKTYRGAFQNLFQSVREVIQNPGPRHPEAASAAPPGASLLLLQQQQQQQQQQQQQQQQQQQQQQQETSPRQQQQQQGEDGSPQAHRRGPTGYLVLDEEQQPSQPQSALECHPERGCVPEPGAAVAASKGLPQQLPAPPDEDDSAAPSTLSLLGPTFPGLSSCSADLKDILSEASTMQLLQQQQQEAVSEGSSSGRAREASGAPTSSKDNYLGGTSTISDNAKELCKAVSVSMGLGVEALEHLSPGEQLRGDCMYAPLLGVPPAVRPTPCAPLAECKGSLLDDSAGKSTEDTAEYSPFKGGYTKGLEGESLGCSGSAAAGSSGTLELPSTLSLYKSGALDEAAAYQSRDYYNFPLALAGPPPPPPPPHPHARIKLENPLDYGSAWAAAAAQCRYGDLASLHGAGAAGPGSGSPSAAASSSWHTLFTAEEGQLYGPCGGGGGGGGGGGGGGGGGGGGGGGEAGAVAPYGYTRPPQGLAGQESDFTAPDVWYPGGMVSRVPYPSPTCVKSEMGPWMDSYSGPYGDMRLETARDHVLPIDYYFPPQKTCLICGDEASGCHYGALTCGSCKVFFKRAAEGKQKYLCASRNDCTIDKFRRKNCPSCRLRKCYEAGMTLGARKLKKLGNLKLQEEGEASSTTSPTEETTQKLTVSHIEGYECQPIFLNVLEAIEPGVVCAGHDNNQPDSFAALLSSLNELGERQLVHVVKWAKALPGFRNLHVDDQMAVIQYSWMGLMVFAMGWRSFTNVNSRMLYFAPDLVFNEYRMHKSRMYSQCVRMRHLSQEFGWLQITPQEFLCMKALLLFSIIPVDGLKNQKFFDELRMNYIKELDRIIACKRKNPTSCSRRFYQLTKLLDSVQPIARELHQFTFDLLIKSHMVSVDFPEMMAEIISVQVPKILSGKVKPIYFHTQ
Sequence of ATPase family AAA domain-containing protein 5 (Homo sapiens) (Q96QE3 whole entry, looked up, the tested form may be a part): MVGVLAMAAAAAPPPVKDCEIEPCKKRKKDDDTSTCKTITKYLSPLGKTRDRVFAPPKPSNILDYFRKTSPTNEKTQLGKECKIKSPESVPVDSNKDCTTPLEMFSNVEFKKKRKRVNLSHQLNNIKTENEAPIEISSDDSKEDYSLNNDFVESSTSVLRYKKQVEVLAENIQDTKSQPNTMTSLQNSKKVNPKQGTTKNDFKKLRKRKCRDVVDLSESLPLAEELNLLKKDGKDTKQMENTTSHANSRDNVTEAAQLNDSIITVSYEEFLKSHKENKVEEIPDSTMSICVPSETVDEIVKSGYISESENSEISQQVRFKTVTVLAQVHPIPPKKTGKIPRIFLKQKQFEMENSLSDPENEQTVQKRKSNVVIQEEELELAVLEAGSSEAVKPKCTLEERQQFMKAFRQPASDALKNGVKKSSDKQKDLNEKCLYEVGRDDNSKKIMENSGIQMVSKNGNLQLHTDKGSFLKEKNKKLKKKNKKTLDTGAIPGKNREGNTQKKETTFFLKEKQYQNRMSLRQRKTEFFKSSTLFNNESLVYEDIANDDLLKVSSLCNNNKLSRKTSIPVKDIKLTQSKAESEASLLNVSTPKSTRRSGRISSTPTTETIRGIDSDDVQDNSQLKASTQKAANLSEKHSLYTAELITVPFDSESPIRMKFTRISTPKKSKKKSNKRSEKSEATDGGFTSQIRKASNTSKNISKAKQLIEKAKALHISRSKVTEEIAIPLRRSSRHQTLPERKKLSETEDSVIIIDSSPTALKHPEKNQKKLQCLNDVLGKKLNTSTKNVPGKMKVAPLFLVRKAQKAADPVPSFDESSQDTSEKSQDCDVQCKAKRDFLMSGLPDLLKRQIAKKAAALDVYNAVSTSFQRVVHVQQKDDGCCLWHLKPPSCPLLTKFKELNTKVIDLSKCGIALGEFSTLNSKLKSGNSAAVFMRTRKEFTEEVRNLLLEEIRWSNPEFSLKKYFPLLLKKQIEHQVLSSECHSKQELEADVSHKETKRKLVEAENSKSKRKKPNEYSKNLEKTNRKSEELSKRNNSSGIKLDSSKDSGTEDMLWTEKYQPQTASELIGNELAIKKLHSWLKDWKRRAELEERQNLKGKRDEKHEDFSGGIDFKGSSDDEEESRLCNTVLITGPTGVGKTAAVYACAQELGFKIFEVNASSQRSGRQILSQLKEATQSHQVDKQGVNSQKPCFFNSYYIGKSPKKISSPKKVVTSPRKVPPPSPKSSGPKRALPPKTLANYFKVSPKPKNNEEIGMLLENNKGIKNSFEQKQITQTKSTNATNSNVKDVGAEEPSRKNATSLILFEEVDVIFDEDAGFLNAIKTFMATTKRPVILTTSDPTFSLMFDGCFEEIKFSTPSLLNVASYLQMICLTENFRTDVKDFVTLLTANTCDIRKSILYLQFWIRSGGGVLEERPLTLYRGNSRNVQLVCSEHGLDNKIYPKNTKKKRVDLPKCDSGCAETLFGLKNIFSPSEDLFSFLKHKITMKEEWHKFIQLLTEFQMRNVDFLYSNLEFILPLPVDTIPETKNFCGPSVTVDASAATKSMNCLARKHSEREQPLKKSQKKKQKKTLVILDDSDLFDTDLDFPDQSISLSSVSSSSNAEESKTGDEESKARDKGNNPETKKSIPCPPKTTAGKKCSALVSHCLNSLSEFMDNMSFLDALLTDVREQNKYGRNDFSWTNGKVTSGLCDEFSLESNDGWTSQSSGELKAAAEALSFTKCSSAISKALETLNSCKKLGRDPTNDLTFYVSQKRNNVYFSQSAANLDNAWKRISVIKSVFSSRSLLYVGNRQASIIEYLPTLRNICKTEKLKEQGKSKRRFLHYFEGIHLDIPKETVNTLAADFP
Sequence of Bile acid receptor (Homo sapiens) (Q96RI1 whole entry, looked up): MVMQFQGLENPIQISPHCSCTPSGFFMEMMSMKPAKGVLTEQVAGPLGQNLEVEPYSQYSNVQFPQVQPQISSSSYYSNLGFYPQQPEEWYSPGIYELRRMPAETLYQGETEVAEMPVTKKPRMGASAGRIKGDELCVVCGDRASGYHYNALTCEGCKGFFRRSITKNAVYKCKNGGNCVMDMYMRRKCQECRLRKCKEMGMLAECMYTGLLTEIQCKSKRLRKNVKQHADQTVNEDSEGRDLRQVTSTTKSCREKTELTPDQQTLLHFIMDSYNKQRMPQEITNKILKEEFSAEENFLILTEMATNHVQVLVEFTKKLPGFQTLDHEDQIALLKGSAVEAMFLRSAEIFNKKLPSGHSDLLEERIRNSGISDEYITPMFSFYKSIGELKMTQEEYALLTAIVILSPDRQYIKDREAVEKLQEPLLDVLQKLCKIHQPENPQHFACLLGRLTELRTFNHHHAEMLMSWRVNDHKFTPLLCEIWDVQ
Sequence of Peptidyl-prolyl cis-trans isomerase NIMA-interacting 1 (Homo sapiens) (Q13526 whole entry, looked up): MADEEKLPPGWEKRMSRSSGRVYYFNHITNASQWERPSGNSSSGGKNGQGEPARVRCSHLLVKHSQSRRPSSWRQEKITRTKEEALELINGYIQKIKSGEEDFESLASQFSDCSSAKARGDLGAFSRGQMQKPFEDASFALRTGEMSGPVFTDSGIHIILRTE

`COC(=O)C1=CO[C@@H](O)[C@@H]2C(CO)=CC[C@H]12`: the result in assay [1], in assay [4], in assay [5], in assay [6] and in assay [8] was inactive. Moreover, the Potency result in assay [2], in assay [3] and in assay [7] was “inactive” throughout. The viability change in [3] was -6.84%.
As for `Nc1ncnc2nc[nH]c12`, the outcome in assay [9] was inactive. In addition, the Potency result in [7] is “inactive”.
For the molecule `NC(N)=NCCCCN=C(N)N`, the outcome in [1], in [11], in assay [12], in [4], in [5] and in assay [6] was inactive. In addition, the molecule was called inactive in [8] and in assay [13]. The Potency entry in assay [2], in [3] and in assay [7] was “inactive” each time. Moreover, the activation in [10] was 0.938% (inactive). Further, the viability change in assay [3] was 2.98%.
Turning to `C[C@]12CCC(=O)C=C1CC[C@@H]1[C@@H]2[C@@H](O)C[C@@]2(C)[C@H]1CC[C@]2(O)C(=O)COC(=O)CCC(=O)O`, in assay [10], the activation was -0.0625% (inactive). Also, the molecule was called inactive in [11] and in assay [12].
As for `Clc1ccc2c(c1)N=C(N1CCNCC1)c1ccccc1N2`, the call in assay [1], in [4], in assay [5], in assay [6] and in assay [13] was inactive. Moreover, the Potency result in [2] and in [3] was “inactive” throughout. Moreover, the viability change in assay [3] stood at 1.81%.
Regarding `Nc1c2ccccc2nc2ccccc12`, in [9], the outcome was inactive. For the same molecule, the Potency result in assay [7] is “inactive”.
`COc1cccc2c1[C@@H]1CN(CCCCn3c(=O)[nH]c4c(sc5ncc(-c6ccccc6)nc54)c3=O)C[C@@H]1CO2`: the molecule was called inactive in [1], in assay [11], in [12], in [4], in [5] and in [6]. For the same molecule, the Potency in assay [2] is 23.1 µM (active). For the same molecule, the activation in [10] was 0.5% (inactive). Moreover, in assay [7], the Potency result was “inactive”.
As for `Nc1c[n+](N2CCOCC2)no1`, in assay [7], the Potency result was “inactive”. Also, the call in [13] was inactive.
Regarding `CCOC(=O)NNc1nncc2ccccc12`, the Potency result in assay [7] is “inactive”.
As to `c1ccc2occc2c1`, the call in assay [14] was inactive.
As for `Cc1ncc(CO)c(CO)c1O`, in assay [7], the Potency entry was “inactive”. Besides, the result in assay [14] was inactive.
Turning to `O=C(Oc1ccccc1)c1cccc(C(=O)Oc2ccccc2)c1`, the outcome in assay [14] and in assay [16] was inactive. Also, the activation in [15] was -8.17% (inactive).
With `O=C(c1ccccc1)c1ccccc1`, the activation in assay [17] was 19.2% (inactive) and -0.683% (inactive); in [15], -1.61% (inactive) and 0.77% (inactive). In addition, the molecule was classed as inactive in assay [18], in assay [14] and in assay [16].
Consider `Brc1ccccc1-c1ccccc1`, for which the activation in assay [15] is 8.87% (inactive).
As for `Nc1ccc(O)cc1`, the call in assay [19] and in [14] was inactive. Further, in assay [15], the activation is 1.91% (inactive).
